Test results published in PubChem BioAssay (NCI).
About 83,000 compounds went through this panel and 20% of them were active in at least one assay; those are over-represented in the sample as a whole.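 Interpretation: 100, growth as untreated; towards 0, rising growth inhibition; 0, no net growth; 0 to -100, cell death. Compounds scoring below 10 were considered active.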 Activity calls are given as the source filed them.

How the values were obtained:
Experiment in all cases: NCI-60 one-dose screen, 48 h (100 = growth as untreated, 0 = no growth, -100 = all killed)
Details in all cases: 10 µM unless noted
DU-145 prostate = tested on: DU-145 prostate
K-562 leukemia = tested on: K-562 leukemia
MALME-3M melanoma = tested on: MALME-3M melanoma
MDA-MB-231 breast = tested on: MDA-MB-231 breast
RXF 393 renal = tested on: RXF 393 renal
SF-268 CNS = tested on: SF-268 CNS
SF-295 CNS = tested on: SF-295 CNS
SF-539 CNS = tested on: SF-539 CNS
UACC-257 melanoma = tested on: UACC-257 melanoma
M14 melanoma = tested on: M14 melanoma

Measured: growth

CN1CCN(Cc2ccc(NC(=O)c3cncc(C#Cc4cnc5ccc(N)nn45)c3)cc2C(F)(F)F)CC1
inactive: DU-145 prostate 17.7% | SF-295 CNS 53.8% | UACC-257 melanoma 55.3%
active: K-562 leukemia 6.78% | MALME-3M melanoma -36.6% | MDA-MB-231 breast 2.36% | RXF 393 renal -9.41% | SF-268 CNS 6.31% | SF-539 CNS 3.36% | M14 melanoma -1.8%

CCOC(=O)c1c(NCC(=O)Nc2cccc([N+](=O)[O-])c2)sc(C(C)=O)c1C
active: DU-145 prostate -13.9% | K-562 leukemia 8.15% | MALME-3M melanoma -21.8% | RXF 393 renal -86.5% | SF-268 CNS -17.6% | SF-295 CNS -11.7% | SF-539 CNS -28.8% | UACC-257 melanoma -11.9% | M14 melanoma -81.7%
inactive: MDA-MB-231 breast 10.3%

O=C(CSc1nc2ccccc2c(=O)n1-c1ccc(Cl)cc1)N/N=C/c1ccc(Oc2ccc(Cl)cc2)cc1
inactive: DU-145 prostate 13.1% | K-562 leukemia 23% | MDA-MB-231 breast 30.4% | SF-268 CNS 55.8% | SF-295 CNS 64.7% | SF-539 CNS 69.7% | UACC-257 melanoma 59%
active: MALME-3M melanoma -39.4% | RXF 393 renal -43.8% | M14 melanoma -39.4%

O=C(/C=C/C=C/c1csc(Br)n1)NO
inactive: DU-145 prostate 94.3% | K-562 leukemia 73% | MALME-3M melanoma 85.2% | MDA-MB-231 breast 106% | RXF 393 renal 95.2% | SF-268 CNS 102% | SF-295 CNS 107% | SF-539 CNS 83.2% | UACC-257 melanoma 79.8% | M14 melanoma 94.6%

CC(=O)/C(N=Nc1ccc2oc(=O)ccc2c1)=C(\C)O
inactive: DU-145 prostate 48.5% | MALME-3M melanoma 58.3% | MDA-MB-231 breast 61.2% | RXF 393 renal 51.6% | SF-268 CNS 45.7% | SF-295 CNS 22.5% | SF-539 CNS 51.5% | UACC-257 melanoma 37.5% | M14 melanoma 35.7%
active: K-562 leukemia 9.96%

COc1ccc2sc(NC(=O)CCCCCCNC(=O)C(O)(O)C(F)(F)F)nc2c1
inactive: K-562 leukemia 11.2% | MALME-3M melanoma 20.7% | MDA-MB-231 breast 20% | UACC-257 melanoma 12.5% | M14 melanoma 13.4%
active: DU-145 prostate 4.67% | RXF 393 renal -47.6% | SF-268 CNS -0.601% | SF-295 CNS -37.1% | SF-539 CNS 6.85%

CNC(=O)c1cc(N2CCc3cc(NC(=O)Nc4ccc(N5CCN(C)CC5)c(C(F)(F)F)c4)ccc32)ccn1
active: K-562 leukemia 0.938% | RXF 393 renal -16% | SF-295 CNS -49.8%
inactive: DU-145 prostate 84.6% | MALME-3M melanoma 67.8% | MDA-MB-231 breast 74.3% | SF-268 CNS 80.4% | SF-539 CNS 16.8% | UACC-257 melanoma 104% | M14 melanoma 61.6%

Cn1cc(C2=C(c3coc4cc(Br)ccc34)C(=O)NC2=O)c2ccccc21
inactive: DU-145 prostate 108% | K-562 leukemia 27.4% | MALME-3M melanoma 104% | MDA-MB-231 breast 87.8% | RXF 393 renal 66.3% | SF-268 CNS 83.5% | SF-295 CNS 86.9% | SF-539 CNS 69.5% | UACC-257 melanoma 100% | M14 melanoma 68.7%

COc1cc(/C=N\NC(=O)c2ccc3nc(-c4ccc(Br)cc4)[nH]c3c2)cc(OC)c1OC
active: RXF 393 renal 9.72%
inactive: DU-145 prostate 65.6% | K-562 leukemia 22.5% | MALME-3M melanoma 23.4% | MDA-MB-231 breast 101% | SF-268 CNS 51.7% | SF-295 CNS 32.5% | SF-539 CNS 32.6% | UACC-257 melanoma 33.1% | M14 melanoma 38.3%

COc1ccc(/C(=N\NC(N)=S)c2ccc(Cl)cc2)cc1OC
active: M14 melanoma -4.37%
inactive: DU-145 prostate 37.5% | K-562 leukemia 19% | MALME-3M melanoma 30.8% | MDA-MB-231 breast 16.8% | RXF 393 renal 25.1% | SF-268 CNS 45% | SF-295 CNS 13.4% | SF-539 CNS 14.2% | UACC-257 melanoma 42.9%

N#C/C(=C\c1ccc(-c2ccc(Cl)c(Cl)c2)o1)C(=O)Nc1ncc(Cc2ccc(Cl)cc2)s1
inactive: DU-145 prostate 29.7% | K-562 leukemia 52.5% | MALME-3M melanoma 17.2% | MDA-MB-231 breast 50% | RXF 393 renal 66% | SF-268 CNS 34.7% | SF-295 CNS 20.4% | SF-539 CNS 46.7% | UACC-257 melanoma 78.2% | M14 melanoma 21.6%

O=C(N/N=C\c1ccc(F)cc1)c1ccc2nc(-c3ccc(Br)cc3)[nH]c2c1
active: DU-145 prostate -22.1% | MALME-3M melanoma -49.9% | RXF 393 renal -12.3%
inactive: K-562 leukemia 19.9% | MDA-MB-231 breast 60.6% | SF-268 CNS 44.8% | SF-295 CNS 39.4% | SF-539 CNS 10.9% | UACC-257 melanoma 74.5% | M14 melanoma 18.8%

O=C(/C=C/c1cccc(Br)c1)c1cccc(OCCCCOc2cccc(C(=O)/C=C/c3cccc(Br)c3)c2)c1
inactive: DU-145 prostate 109% | K-562 leukemia 90.1% | MALME-3M melanoma 98% | MDA-MB-231 breast 101% | RXF 393 renal 105% | SF-268 CNS 99.9% | SF-295 CNS 107% | SF-539 CNS 104% | UACC-257 melanoma 109% | M14 melanoma 93.9%

CC(C)(O)c1cncc(-c2ccc3ncc(C#N)c(N4CCc5cc(F)c(Cl)cc54)c3c2)c1
inactive: DU-145 prostate 11.7% | K-562 leukemia 29.6% | MDA-MB-231 breast 20.4% | SF-268 CNS 21.5% | UACC-257 melanoma 11% | M14 melanoma 10.3%
active: MALME-3M melanoma -12.8% | RXF 393 renal -34.1% | SF-295 CNS -10.9% | SF-539 CNS -15%

O=C(/C=C/c1ccccc1Cl)Nc1ncc(Cc2cc(Cl)ccc2Cl)s1
inactive: DU-145 prostate 30.7% | K-562 leukemia 12.9% | MALME-3M melanoma 39.7% | MDA-MB-231 breast 49.4% | RXF 393 renal 17.2% | SF-268 CNS 43.9% | SF-295 CNS 14.7% | UACC-257 melanoma 61.5% | M14 melanoma 18.2%
active: SF-539 CNS 1.2%

COc1ccc(OC)c(NC(=O)CCCCCCNC(=O)C(O)(O)C(F)(F)F)c1
inactive: DU-145 prostate 34.9% | K-562 leukemia 19.4% | MALME-3M melanoma 24.9% | MDA-MB-231 breast 61.6% | SF-268 CNS 55% | SF-295 CNS 20.6% | SF-539 CNS 46% | UACC-257 melanoma 41.2% | M14 melanoma 46.8%
active: RXF 393 renal 1.79%

CS(=O)(=O)c1ccc(/C(=N/N=C(N)N)c2ccc(Cl)cc2)cc1
inactive: DU-145 prostate 101% | K-562 leukemia 40.7% | MALME-3M melanoma 81.6% | MDA-MB-231 breast 96.1% | RXF 393 renal 82.6% | SF-268 CNS 80.7% | SF-295 CNS 95.4% | SF-539 CNS 91.8% | UACC-257 melanoma 90.2% | M14 melanoma 72.8%

CC(C)(C)Nc1nc2c(OCCc3ccccc3)cccn2c1-c1cccc(Oc2ccccc2)c1
inactive: DU-145 prostate 25.5% | K-562 leukemia 15.7% | MDA-MB-231 breast 17.7% | SF-268 CNS 32.4% | M14 melanoma 18%
active: MALME-3M melanoma 0.427% | RXF 393 renal -8.9% | SF-295 CNS 6.47% | SF-539 CNS -0.94% | UACC-257 melanoma 6.07%

O=C(/C=C/c1cc(Cl)ccc1Cl)Nc1ncc(Cc2ccc(Cl)cc2)s1
inactive: DU-145 prostate 14.8% | MALME-3M melanoma 49% | RXF 393 renal 33.7% | SF-268 CNS 34.7% | UACC-257 melanoma 49.1%
active: K-562 leukemia 9.62% | MDA-MB-231 breast 6.75% | SF-295 CNS -2.3% | SF-539 CNS -22.6% | M14 melanoma 5.98%

Cc1cc(Br)ccc1-n1cc(C#N)c(N)c1C(=O)c1ccc(Br)cc1
inactive: DU-145 prostate 119% | K-562 leukemia 119% | MALME-3M melanoma 106% | MDA-MB-231 breast 93.6% | RXF 393 renal 108% | SF-268 CNS 114% | SF-295 CNS 98.5% | SF-539 CNS 97.4% | UACC-257 melanoma 103% | M14 melanoma 89.4%

O=C1Nc2ccccc2/C1=N\c1nnc(-c2ccccc2)o1
inactive: DU-145 prostate 107% | K-562 leukemia 103% | MALME-3M melanoma 89.7% | MDA-MB-231 breast 82.9% | RXF 393 renal 92% | SF-268 CNS 98.1% | SF-295 CNS 92.8% | SF-539 CNS 97.8% | UACC-257 melanoma 100% | M14 melanoma 95.9%

CC[C@]12CC(C(=O)OC)=C3Nc4ccccc4[C@@]34CCN(C14)[C@@H]1c3cc4c(cc3O[C@@H]1[C@H]2O)NC1=C(C(=O)OC)C[C@@]2(CC)C3N(CC[C@@]143)C[C@H]1O[C@H]12 (stereo not given in full)
inactive: DU-145 prostate 41.9% | MDA-MB-231 breast 22.2% | SF-268 CNS 29.4% | SF-539 CNS 15.5% | UACC-257 melanoma 24.8% | M14 melanoma 17.6%
active: K-562 leukemia 6.04% | MALME-3M melanoma 5.67% | RXF 393 renal -17.9% | SF-295 CNS 9.12%

FC(F)(F)c1cc(Br)cc(-c2cc(-c3ccc4c(c3)OCCO4)[nH]n2)c1
active: MDA-MB-231 breast 1.68% | SF-539 CNS -5.31%
inactive: DU-145 prostate 23.8% | K-562 leukemia 14.6% | MALME-3M melanoma 48.4% | RXF 393 renal 31.6% | SF-268 CNS 41.7% | SF-295 CNS 12.3% | UACC-257 melanoma 80.4% | M14 melanoma 20.1%

COc1ccc(/C=N/NC(=O)CSc2nc(-c3cnccn3)cc(-c3cccs3)c2C#N)cc1
inactive: DU-145 prostate 61.7% | K-562 leukemia 79.5% | MALME-3M melanoma 91.9% | MDA-MB-231 breast 70.5% | RXF 393 renal 39.7% | SF-268 CNS 83.5% | SF-295 CNS 80.3% | SF-539 CNS 39.1% | UACC-257 melanoma 95.9% | M14 melanoma 77.4%

Cc1nc(/N=C(N)/N=C(\N)c2cccc(Br)c2)sc1C
active: SF-295 CNS 8.89%
inactive: DU-145 prostate 57.9% | K-562 leukemia 15.9% | MALME-3M melanoma 62% | MDA-MB-231 breast 76.5% | RXF 393 renal 56.9% | SF-268 CNS 80% | SF-539 CNS 37.8% | UACC-257 melanoma 88.3% | M14 melanoma 47.1%

O=C(CCCCCCN1CC(=O)N2[C@@H](c3ccc(Cl)s3)c3[nH]c4ccccc4c3C[C@H]2C1=O)NO
inactive: DU-145 prostate 57.9% | K-562 leukemia 27.5% | MALME-3M melanoma 21.9% | MDA-MB-231 breast 43.8% | RXF 393 renal 37.7% | SF-268 CNS 81.6% | SF-295 CNS 37.1% | SF-539 CNS 40.9% | UACC-257 melanoma 53.4% | M14 melanoma 51.8%
